Assay results reported in PubChem BioAssay.
Activity calls are given as the source filed them.

Columns and labels:
[1] = optical density shifts of acrAB sulA E. coli – strain DRC41, OD650, 48 h, E. coli filamentation inducer project, primary screen (AID 1152); conditions: higher = more signal, called active from +8 up or from −8 down;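 note: E. coli MC1000 strain DRC41 lacking acrAB efflux pump and sulA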
[2] = probe aLefty1 binding on compound microarray – biochemical, small-molecule microarray, 635/667 nm fluorescence, primary screen (AID 1153); conditions: higher = more signal;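 note: score merges spot fluorescence with signal-to-noise ratio from the scanned slide images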
[3] = plasmodial surface anion channel blockers, osmotic lysis – cell-based, P. falciparum Indochina, OD700, 1 h, primary screen (AID 1154); conditions: P. falciparum Indochina infected RBC osmotic lysis, higher = more signal, called active from +8 up or from −8 down
[4] = plasmodial surface anion channel blockers, osmotic lysis – cell-based, P. falciparum Indochina, OD700, 2 h, primary screen (AID 1155);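 note: lysis reports solute entry through the parasite surface anion channel PSAC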; conditions: P. falciparum Indochina infected erythrocytes, higher = more signal, called active from +8 up or from −8 down
[5] = changes in parasitized red cell lysis, either direction – P. falciparum Indochina, OD700, 3 h, PSAC antagonist project, primary screen (AID 1156); conditions: P. falciparum-infected erythrocytes, osmotic lysis, higher = more signal, called active from +8 up or from −8 down
[6] = plasmodial surface anion channel blockers, osmotic lysis – cell-based, P. falciparum Indochina, OD700, 18 h, primary screen (AID 1157); conditions: P. falciparum Indochina infected erythrocytes, osmotic lysis OD700, 18 h; higher = more signal, called active from +8 up or from −8 down
[7] = S6 kinase pathway phospho-S6 level changes – cell-based, A549, cytoblot, luminescence, serum-stimulated, primary screen (AID 1158); conditions: 5 h, higher = more signal;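 note: serum-stimulated A549 lung adenocarcinoma cells; signal is phosphorylated S6 detected by cytoblot immunostaining with HRP secondary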
[8] = target: NADPH oxidase 2 (Homo sapiens) (UniProt P04839); assay: compounds shifting NOX2 Amplex Red fluorescence – cell-based, HEK293-NOX2, PMA-stimulated, NOX inhibitor project, primary screen (AID 1159); conditions: 45 min, higher = more signal, called active from +8 up or from −8 down; note: test concentration not given here
[9] = target: NADPH oxidase 4 (Homo sapiens) (UniProt Q9NPH5); assay: compounds shifting NOX4 Amplex Red fluorescence – cell-based, HEK293-NOX4, tetracycline-induced, NOX inhibitor project, primary screen (AID 1160); conditions: HEK293-NOX4, Amplex Red H2O2 fluorescence, 45 min; higher = more signal, called active from +8 up or from −8 down
[10] = target: NADPH oxidase 5 (Homo sapiens) (UniProt Q96PH1); assay: compounds shifting NOX5 Amplex Red fluorescence – cell-based, HEK293-NOX5, NOX inhibitor project, primary screen (AID 1161); conditions: HEK293-NOX5, ionomycin, 45 min, higher = more signal
NADPH oxidase 5 (Homo sapiens), sequence (Q96PH1 whole entry, looked up): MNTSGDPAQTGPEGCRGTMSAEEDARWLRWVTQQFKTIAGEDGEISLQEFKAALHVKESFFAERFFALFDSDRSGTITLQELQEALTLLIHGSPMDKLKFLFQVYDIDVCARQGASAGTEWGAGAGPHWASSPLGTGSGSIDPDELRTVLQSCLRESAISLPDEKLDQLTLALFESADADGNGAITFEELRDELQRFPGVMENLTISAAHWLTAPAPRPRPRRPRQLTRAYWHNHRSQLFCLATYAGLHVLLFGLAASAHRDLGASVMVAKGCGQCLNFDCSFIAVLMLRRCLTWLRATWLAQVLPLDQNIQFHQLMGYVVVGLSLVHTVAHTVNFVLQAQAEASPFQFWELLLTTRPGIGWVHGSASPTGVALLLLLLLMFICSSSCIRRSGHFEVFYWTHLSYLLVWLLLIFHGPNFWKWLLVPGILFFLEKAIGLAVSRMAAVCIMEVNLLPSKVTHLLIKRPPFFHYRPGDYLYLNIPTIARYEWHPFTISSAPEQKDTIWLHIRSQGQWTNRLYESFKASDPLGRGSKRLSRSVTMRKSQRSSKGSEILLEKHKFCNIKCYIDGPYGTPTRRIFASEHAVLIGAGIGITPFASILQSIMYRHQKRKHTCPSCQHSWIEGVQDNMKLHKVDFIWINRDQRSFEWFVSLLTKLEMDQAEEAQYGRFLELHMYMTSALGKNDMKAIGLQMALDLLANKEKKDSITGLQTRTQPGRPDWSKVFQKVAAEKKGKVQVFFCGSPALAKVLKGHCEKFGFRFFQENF

NADPH oxidase 4 (Homo sapiens), sequence (Q9NPH5 whole entry, looked up): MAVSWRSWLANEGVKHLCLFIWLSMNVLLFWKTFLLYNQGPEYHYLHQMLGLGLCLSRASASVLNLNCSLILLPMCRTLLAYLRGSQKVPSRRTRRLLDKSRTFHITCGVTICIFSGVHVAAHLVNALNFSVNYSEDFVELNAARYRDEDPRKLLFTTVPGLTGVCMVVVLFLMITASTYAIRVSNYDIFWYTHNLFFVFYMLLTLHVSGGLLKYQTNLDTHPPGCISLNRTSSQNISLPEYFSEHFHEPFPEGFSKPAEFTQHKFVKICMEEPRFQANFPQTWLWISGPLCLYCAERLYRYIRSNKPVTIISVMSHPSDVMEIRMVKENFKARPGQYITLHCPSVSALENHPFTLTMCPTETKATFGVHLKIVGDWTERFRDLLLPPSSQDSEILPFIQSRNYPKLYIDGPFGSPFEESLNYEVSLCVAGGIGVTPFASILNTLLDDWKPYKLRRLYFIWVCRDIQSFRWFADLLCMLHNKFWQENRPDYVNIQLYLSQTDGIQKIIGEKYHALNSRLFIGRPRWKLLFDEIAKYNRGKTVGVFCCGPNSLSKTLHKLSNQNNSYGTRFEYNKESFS
NADPH oxidase 2 (Homo sapiens), sequence (P04839 whole entry, looked up): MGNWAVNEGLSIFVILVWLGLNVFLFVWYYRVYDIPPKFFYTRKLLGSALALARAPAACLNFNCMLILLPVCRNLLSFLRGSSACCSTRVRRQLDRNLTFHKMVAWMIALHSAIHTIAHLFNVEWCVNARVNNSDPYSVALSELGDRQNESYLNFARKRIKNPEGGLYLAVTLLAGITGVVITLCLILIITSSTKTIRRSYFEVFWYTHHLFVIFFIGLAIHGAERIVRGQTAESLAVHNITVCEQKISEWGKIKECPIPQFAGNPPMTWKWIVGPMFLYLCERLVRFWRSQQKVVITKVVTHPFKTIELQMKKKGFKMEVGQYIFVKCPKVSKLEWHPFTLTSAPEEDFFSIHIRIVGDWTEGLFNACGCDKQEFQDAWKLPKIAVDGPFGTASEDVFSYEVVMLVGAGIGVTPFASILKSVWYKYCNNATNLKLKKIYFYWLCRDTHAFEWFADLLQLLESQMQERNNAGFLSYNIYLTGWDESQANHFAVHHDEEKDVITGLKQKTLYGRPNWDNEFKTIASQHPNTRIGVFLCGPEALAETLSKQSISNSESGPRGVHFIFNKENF

Row | Structure (SMILES) | z-score [1] | composite z-score [2] | z-score [3] | z-score [4] | z-score [5] | z-score [6] | z-score [7] | z-score [8] | z-score [9] | z-score [10]
1 | [N-]=[N+]=NCc1ccccc1C[C@]1(C(=O)N2CCCCC2)N=C(c2ccc(OCCCO)cc2)O[C@H]1c1ccccc1N=[N+]=[N-] | -0.365 (inactive) | 0.286 | 30.8 (active) | 26.5 (active) | 3.55 (inactive) | 6.26 (inactive) | 1.9 | -2.45 (inactive) | 0.306 (inactive) | -2.97
2 | CCCC[C@@H]1C[C@H]1[C@@H](NC(=O)c1ccccc1)c1ccc(C(=O)OC)cc1 | -2.42 (inactive) | 0.357 | 12.2 (active) | 1.91 (inactive) | 0.57 (inactive) | 0.643 (inactive) | -0.728 | -1.14 (inactive) | -2.96 (inactive) | -0.585
3 | [N-]=[N+]=NCc1ccccc1[C@@H]1OC(c2ccc(OCCCO)cc2)=N[C@]1(Cc1ccccc1)C(N)=O | -0.451 (inactive) | 0.0429 | 21.9 (active) | 4.7 (inactive) | 2.64 (inactive) | 1.03 (inactive) | 0.929 | -2.06 (inactive) | 0.76 (inactive) | -2.22
4 | [N-]=[N+]=Nc1ccccc1[C@H]1OC(c2ccc(OCCCO)cc2)=N[C@@]1(CCS(=O)(=O)c1ccccc1)C(N)=O | 0.613 (inactive) | 0.138 | 32 (active) | 28.1 (active) | 1.48 (inactive) | 2.16 (inactive) | -0.0187 | 0.178 (inactive) | 0.067 (inactive) | -0.909
5 | [N-]=[N+]=NCc1ccccc1[C@@H]1OC(c2ccc(OCCCO)cc2)=N[C@]1(Cc1ccccc1)C(=O)NCC(O)CO (stereo not given in full) | -0.0722 (inactive) | 0.484 | 13.5 (active) | 1.15 (inactive) | 0.942 (inactive) | 0.123 (inactive) | -0.319 | -0.847 (inactive) | 1.7 (inactive) | -0.0855
6 | CC(C)[Si](C#Cc1ccc(Oc2ccccc2)cc1)(O[Si](C#Cc1ccc(Oc2ccccc2)cc1)(C(C)C)C(C)C)C(C)C | 0.555 (inactive) | -0.103 | 2.62 (inactive) | 1.85 (inactive) | 0.226 (inactive) | 1.39 (inactive) | 0.335 | 1.49 (inactive) | 1.46 (inactive) | -1.34
7 | COC(=O)C(CC#Cc1ccc2c(c1)[C@]1(C(=O)N2)[C@H](C(=O)Nc2nc3ccccc3s2)[C@H]2C(=O)O[C@H](c3ccccc3)[C@H](c3ccccc3)N2[C@@H]1c1ccccc1OCCO)C(=O)OC | -0.839 (inactive) | 0.284 | 4.9 (inactive) | 2.16 (inactive) | -0.174 (inactive) | 1.69 (inactive) | -0.333 | 1.28 (inactive) | 0.252 (inactive) | 0.774
8 | C=CCN1C(=O)[C@@]2(CC=C)N=C(c3ccc(OCCCO)cc3)O[C@H]2c2ccccc21 | 1.92 (inactive) | 0.547 | 34.5 (active) | 30.9 (active) | 3.11 (inactive) | 9.88 (active) | 1.63 | -2.21 (inactive) | 0.796 (inactive) | -0.809
9 | C=C[C@H](OC)[C@@H](OC(=O)Nc1ccc(OC)cc1)c1ccc(O)c(F)c1 | 0.496 (inactive) | 0.0921 | 4.19 (inactive) | 0.484 (inactive) | -0.433 (inactive) | 0.253 (inactive) | -0.102 | -1.5 (inactive) | 1.1 (inactive) | 5.13
10 | NC(=O)NCC#Cc1ccc2c(c1)[C@]1(C(=O)N2)[C@H](c2ccccc2OCCO)N2[C@H](c3ccccc3)[C@H](c3ccccc3)OC(=O)[C@H]2[C@@H]1C(=O)Nc1nc2ccccc2s1 | 0.726 (inactive) | 0.0692 | 1.19 (inactive) | 1.36 (inactive) | -5.62 (inactive) | 1.28 (inactive) | -0.0906 | 1.95 (inactive) | 1.32 (inactive) | 0.883
11 | CCCC[C@@H]1C[C@H]1[C@@H](NC(=O)C(C)(C)C)c1ccc(C(F)(F)F)cc1 | -2.06 (inactive) | 0.718 | 5.74 (inactive) | 0.367 (inactive) | 1.01 (inactive) | -1.37 (inactive) | 2.6 | -4.58 (inactive) | -4.44 (inactive) | -5.62
